According to article PMC4336329 (PLoS ONE, 2015):
In all, about 310,000 compounds went through this assay and about 14,000 (4.5%) showed an effect of 50% or more. The effect is printed as a negative number. The full list was thinned out, with strong results kept by preference.

What follows are molecules tested against human ether-à-go-go-related gene (hERG) potassium channel (human, UniProt Q12809) (assay: primary screen, population patch clamp on CHO cells stably expressing hERG; higher = less effect of the substance).
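Note: peak tail current of the secondary pulse compared with the same well before compound.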

human ether-à-go-go-related gene (hERG) potassium channel, sequence (Q12809 whole entry, looked up): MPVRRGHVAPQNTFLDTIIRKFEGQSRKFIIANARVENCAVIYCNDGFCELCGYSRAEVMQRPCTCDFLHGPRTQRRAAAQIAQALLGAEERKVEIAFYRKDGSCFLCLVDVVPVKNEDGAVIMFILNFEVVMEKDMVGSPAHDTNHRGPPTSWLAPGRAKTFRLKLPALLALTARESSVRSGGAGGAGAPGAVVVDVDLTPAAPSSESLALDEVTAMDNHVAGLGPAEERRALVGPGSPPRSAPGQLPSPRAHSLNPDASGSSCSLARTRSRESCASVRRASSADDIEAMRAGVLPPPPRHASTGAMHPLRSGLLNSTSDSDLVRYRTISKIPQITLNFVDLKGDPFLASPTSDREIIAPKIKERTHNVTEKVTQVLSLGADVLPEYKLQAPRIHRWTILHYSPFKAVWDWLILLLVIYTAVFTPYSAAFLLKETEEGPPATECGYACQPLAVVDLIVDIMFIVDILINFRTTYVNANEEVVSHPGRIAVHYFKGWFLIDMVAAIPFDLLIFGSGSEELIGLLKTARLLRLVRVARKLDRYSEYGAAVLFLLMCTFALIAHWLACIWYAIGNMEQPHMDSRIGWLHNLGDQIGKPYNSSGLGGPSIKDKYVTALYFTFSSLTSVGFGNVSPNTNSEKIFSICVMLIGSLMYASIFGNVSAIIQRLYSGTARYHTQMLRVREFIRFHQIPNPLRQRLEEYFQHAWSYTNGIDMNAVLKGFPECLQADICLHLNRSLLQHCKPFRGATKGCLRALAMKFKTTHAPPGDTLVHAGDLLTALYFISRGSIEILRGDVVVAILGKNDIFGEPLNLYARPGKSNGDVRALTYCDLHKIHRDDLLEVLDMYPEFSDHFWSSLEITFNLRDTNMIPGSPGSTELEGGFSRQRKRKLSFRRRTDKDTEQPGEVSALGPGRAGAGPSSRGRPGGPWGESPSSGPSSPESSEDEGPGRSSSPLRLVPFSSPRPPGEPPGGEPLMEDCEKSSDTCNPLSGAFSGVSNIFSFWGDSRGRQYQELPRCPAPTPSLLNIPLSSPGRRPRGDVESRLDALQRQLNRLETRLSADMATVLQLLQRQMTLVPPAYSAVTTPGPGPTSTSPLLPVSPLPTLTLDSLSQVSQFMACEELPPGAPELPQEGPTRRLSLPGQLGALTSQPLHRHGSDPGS

SMILES | hERG current change (%, negative = inhibition) at 10uM [%]
COC(=O)c1ccc(NC(=O)C2CCCN(S(=O)(=O)c3cnc[nH]3)C2)cc1 (centres unmarked) | 3.35
COc1ccc(CCN(C)Cc2ccc(OC)c(OCc3ccccc3)c2)cc1OC | -81.6
COc1ccc(C2CC(c3cccs3)=NN2C(=O)CSc2nnc(N)s2)cc1OC (centres unmarked) | -4.6
COc1ccc(CCNC(=O)c2cc3c(=O)n4ccccc4nc3n(CC3CCCO3)c2=N)cc1OC (centres unmarked) | -78.4
CN(C)c1cccc(C(=O)Nc2ccc(N3CCOCC3)cc2)c1 | 2.06
COc1ccccc1N1CC(C(=O)NCCN2C(=O)S/C(=C\c3cccnc3)C2=O)CC1=O (centres unmarked) | 1.78
O=C(NCc1ccco1)C1CCN(C(=O)c2ccc(Cl)cc2Cl)CC1 | -0.217
C/C(=N\NC(=O)C1CC1)c1cccs1 | 9.16
O=c1[nH]n2cc(-n3cc([N+](=O)[O-])cn3)cnc2c1Br | 10.6
O=C(Cc1cccs1)Nc1nc(-c2ccc(F)cc2F)cs1 | -4.34
CC(CCc1ccccc1)NC(=O)COC(=O)CC1CC2CCC1C2 (centres unmarked) | -6.07
CN(Cc1ccccc1)S(=O)(=O)c1ccc(N2CCCC2=O)cc1 | -12.7
COC(=O)CSc1nnc(C)c(=O)[nH]1 | 2
CC(=O)N1CCC(=NNc2ccc(S(=O)(=O)N3CCOCC3)cc2[N+](=O)[O-])CC1 | -18.2
CCOc1ccc(-c2nc(CN3CCCCC3CCn3cccn3)c(C)o2)cc1 (centres unmarked) | -71.5
CCOC(=O)C1=C(CC)Nc2ccccc2N=C1NC(=O)Nc1ccccc1OC | 13.8
COC(=O)c1ccc(-c2nc3ccccc3[nH]2)cc1 | 17.8
CC(C)=NNC(=O)c1c(O)c2ccccc2[nH]c1=O | -20
CCOCCn1c(=O)c2c(nc3n2CC(C)CN3CCc2ccccc2)n(C)c1=O (centres unmarked) | -71.5

SMILES | hERG current change (%, negative = inhibition) at 10uM [%]
COc1ccccc1OCC(=O)NCC(C)NC(=O)COc1ccccc1OC (centres unmarked) | 4.93
Cn1cnc([N+](=O)[O-])c1NCc1ccccc1 | 10.3
COc1ccc(C2=CSC3=NCCN23)cc1Cl | -2.92
Cc1ccc(S(=O)(=O)N2CCN(c3nc(CN4CCCC4)nc4sc(C)c(C)c34)CC2)cc1 | -77.7
C=CCn1c(SCC(=O)N2CCN(c3ccc(F)cc3)CC2)nnc1-c1cccs1 | -68.9
Cc1ccc(OCC(=O)N2CCN(C(=O)c3ccc([N+](=O)[O-])cc3)CC2)cc1 | -83.4
CCOc1cc(NC(=O)c2ccccn2)c(OCC)cc1NC(=O)c1cccc(C)c1 | 8.7
Br.CCn1c2c(c(=N)c3c1CCC3)CCCC2 | -2.41
Cc1ccc(-c2nnc(OCc3nc4ccccc4n3C)c3ccccc23)cc1 | -12
COc1ccc(C(=O)NCC(=O)NCC(=O)OCC(=O)c2ccc(Br)cc2)cc1 | 15.3
Cc1cnc(NC(=O)c2ccco2)s1 | 13.9
COc1ccccc1NC(=O)C(C)OC(=O)c1ccc(-n2cnnn2)cc1 (centres unmarked) | -87.5
CSc1ccc(C(=O)C2CCCN(Cc3cc4ccccc4[nH]3)C2)cc1 (centres unmarked) | -48.8
O=C(CCC1COc2ccccc2O1)N1CCCC1 (centres unmarked) | -3.13
Cc1ccc2cc(CNC(C)(C)C)c(=O)[nH]c2c1 | -19
CN(CC(=O)Nc1ccc2c(c1)OCO2)S(=O)(=O)c1cccs1 | -26.9
O=C(Cc1n[nH]c(=O)c2ccccc12)NC(c1ccccc1)c1ccccc1 | 6.6
CCN(CC)C(=O)CSC1=C(C#N)C(c2cccs2)C=C(C)N1 (centres unmarked) | 14.1
O=C(CCCc1ccccc1)NCc1ccc(Cl)cc1 | -15.3

SMILES | hERG current change (%, negative = inhibition) at 10uM [%]
COc1ccc(S(=O)(=O)Nc2ccc(S(=O)(=O)NCC3CCCO3)cc2)cc1 (centres unmarked) | 6.4
CC(=O)O/N=C(/c1nonc1N)N1CCN(c2ccc([N+](=O)[O-])cc2Cl)CC1 | -33.9
COc1cc(O)c(NC(C)=O)c2nonc12 | 11.2
CC1CCc2nc(NC(=O)CN3CCN(Cc4ccc5c(c4)OCO5)CC3)sc2C1 (centres unmarked) | -66.7
O=C(Nc1ccc(-c2nc3ccccc3o2)cc1)c1ccc(N2C(=O)C3C4C=CC(C4)C3C2=O)cc1 (centres unmarked) | 3.26
COc1ccc(C(=O)C2CCCN(C3CSCCSC3)C2)cc1OC (centres unmarked) | -21.8
CN(C(=O)CSC1=Nc2ccccc2C2=NC(c3ccccc3)C(=O)N12)C1CCCCC1 (centres unmarked) | -73
Cc1cc(C(=O)Nc2ccc(F)cc2)c2ccccc2n1 | -0.679
Cc1ccc(S(=O)(=O)c2nc(S(C)(=O)=O)sc2N2CCC3(CC2)OCCO3)cc1 | -34.3
NS(=O)(=O)c1ccc(NC(=S)Nc2ccc(Br)c(Cl)c2)cc1 | 21.3
COc1ccc(/C=C2\C(=O)c3ccccc3OC2c2ccccc2)cc1 (centres unmarked) | 7.66
O=C(CN1CCCN(S(=O)(=O)c2ccc(Br)s2)CC1)Nc1ccc(Cl)cc1 | -28.7
COc1ccc(CN2CCN(c3ccccc3OC)CC2)c(OC)c1.O=C(O)C(=O)O | -64.2
Cc1c(C(=O)Nc2ccncc2)sc2nc(-c3ccc(F)cc3)cn12 | -8.24
O=C(CN(C(=O)CCC(=O)Nc1ccccn1)c1ccc2c(c1)OCO2)NCc1ccc(F)cc1 | 9.42
N=C1/C(=C\c2ccc(-c3cccc(C(=O)O)c3)o2)C(=O)N=C2SC=C(c3ccccc3)N12 | 0.469
O=C(CSc1ccc(Cl)cc1)Nc1ccccc1N1CCN(C(=O)c2ccc(Cl)cc2)CC1 | -10.7
O=C(Cc1ccccc1F)NC1CCSc2ccccc21 (centres unmarked) | -13
